# Test results taken from ChEMBL document CHEMBL1157539, “Thousands of chemical starting points for antimalarial lead identification” (Nature, 2010).
# Over roughly 13,000 compounds, “IFI” has its median near 4; the highest 2% begin near 17. Only a selection was taken, and the highest values are over-represented in it overall.
# Test: GSK_TCMDC: Inhibition Frequency Index (IFI). The number of non-kinase HTS assays where a compound showed > 50 % inhibition, expressed as a percentage of the number of such assays in which the compound was tested
# Type: functional
row,Structure (SMILES),IFI [%]
1,C=C(C)CSc1nc2c(c(=O)n1CCc1ccccc1)C1(CCCC1)Cc1ccccc1-2,0
2,OC(CNc1ccnc(Nc2cccc(CCN3CCOCC3)c2)n1)c1ccccc1 (configuration not stated),9.28
3,Cc1cc(N[C@@H](Cc2ccccc2)C(=O)NCc2cccc(F)c2)nc(NCc2ccccc2C)n1,4.88
4,C[C@H](Cc1ccc(OCCCCCCOc2ccc(C[C@@H](C)NC(=O)[C@H](O)c3cccc(Cl)c3)cc2)cc1)NC[C@H](O)c1cccc(Cl)c1,11.3
5,CN(C)Cc1cccc(-c2ccc(Nc3nccc(NCC(O)c4ccccc4)n3)cc2)c1 (configuration not stated),17.2
6,Oc1ccc(CCNc2nc(NCc3ccccc3-c3ccccc3)nc(N3CCCNCC3)n2)cc1,18.2
7,O=C(NCC1CCN(CCN2CCC(c3cn(CCO)c4ccccc34)CC2)CC1)c1ccc(-c2ccc(C(F)(F)F)cc2)cc1,10
8,CC(C)Cn1cc(C2CCN(CCN3CCC(CNC(=O)c4ccc(-c5ccc(C(F)(F)F)cc5)cc4)CC3)CC2)c2ccccc21,9.17
9,COc1ccccc1CCCN1C(=O)C(c2ccccc2)(c2ccccc2)N=C1N,22.3
10,CCCCCOc1ccc(C(O)C(CCC(CN2CCCCCC2)C(O)c2ccc(OCCCCC)cc2)CN2CCCCCC2)cc1 (configuration not stated),12.9
11,COc1ccc2nccc([C@@H](O)CN3CCC(NCc4nc5cc(F)cc(F)c5[nH]4)CC3)c2c1,3.65
12,O=C(N[C@H]1CCN(Cc2ccc(OCCN3CCNCC3)c(Br)c2)C1)c1ccc(Cl)c(Cl)c1,6.9
13,O=S(=O)(NCCN1CCCC1)c1ccc(-c2ccc(CNCc3ccccc3)cc2)cc1F,6.54
14,O=[N+]([O-])c1ccc2nccnc2c1,1.44
15,Cc1ccc2nc(C)n(C3CCN(C(=O)Cc4ccc(F)c(F)c4)CC3)c2c1,0
16,O=C(NC1CCC(CCN2CCc3ccc(-c4cnccn4)cc3CC2)CC1)c1cccc(-n2cccn2)c1 (configuration not stated),5.3
17,Clc1ccc(OCc2ccccc2)c(Cc2ccc(-c3nc4cnccc4[nH]3)o2)c1,12.2
18,O=C(/C=C/c1ccc(Cl)c(Cl)c1)N1CCN(C(=O)Nc2ccc(F)c(Cl)c2)CC1,15.2
19,c1cc(CN2CCC(CCN3CCCCC3)CC2)cc(-c2cccc(-c3nc4ccccc4[nH]3)c2)c1,5.56
20,CCCCCCCN1CC[C@@H](CCCc2ccnc3ccc(OCCCCNC(N)=O)cc23)[C@@H](CC)C1,8.76
21,Fc1ccc(C=NNc2nc3ccccc3[nH]2)cc1,1.42
22,Cc1cc(N[C@@H](Cc2ccccc2)C(=O)NCCOc2ccccc2)nc(NCCOc2ccccc2)n1,24.4
23,CCN(CC)CCN(Cc1ccc(-c2ccc(C(F)(F)F)cc2)cc1)C(=O)Cn1c(CCc2c(F)cccc2F)nc(=O)c2ccccc21,11.7
24,Oc1ccc2nc(NCCCc3ccccc3)nc(NCCc3ccccc3)c2c1,14.1

row,Structure (SMILES),IFI [%]
1,CCN(CCCN1CCCCC1)c1cc(C)nc(Nc2ccc(C(C)C)cc2)n1,10.3
2,CC(C)NCc1ccc(OCc2cccc(COc3ccc(CNC(C)C)cc3I)c2)c(I)c1,17.6
3,COc1ccc(CCCCN2C(=O)C(c3ccccc3)(c3ccccc3)N=C2N)cc1,7.69
4,C[C@H](Cc1ccc(OCCCCCCOc2ccc(C[C@@H](C)N[C@H](C)c3ccccc3)cc2)cc1)NC[C@H](O)c1cccc(Cl)c1,19.6
5,Cc1cccc(CNc2nc(C)cc(N[C@@H](Cc3ccccc3)C(=O)NCc3cccc(F)c3)n2)c1,19.1
6,CC(C)C[C@H](Nc1ccnc(NCC2CCCCC2)n1)C(=O)NCCc1ccccc1,8.89
7,O=[N+]([O-])c1ccc(/C=N/O)nc1,23.4
8,Cc1cc(N[C@@H](Cc2ccccc2)C(=O)NCCc2ccccc2)nc(NCCOc2ccccc2)n1,7.5
9,COc1ccc(CCCN2C(=O)C(c3ccccc3)(c3ccccc3)N=C2N)cc1,8.65
10,O=C(Nc1ccc(-c2cccc(-c3nc4cc(C(F)(F)F)ccc4[nH]3)c2)cc1)Nc1ccc(F)c(F)c1F,5.83
11,Cc1cccc(Nc2nccc(NCC(O)c3cccc(C(F)(F)F)c3)n2)c1 (configuration not stated),14.3
12,Clc1cc(Br)ccc1-c1ccc(CNCC2CCNCC2)o1,26.3
13,Oc1c(CN2CCCC(C(F)(F)F)C2)cc(Cl)c2ccccc12 (configuration not stated),6.38
14,CC(C)COc1ccc(Cl)cc1Cc1ccc(-c2nc3cc(N4CCN(C)CC4)ccc3[nH]2)o1,17.2
15,CN(C)CC(=O)Nc1ccc(-c2ccc3ccnc(N)c3c2)cc1,7.95
16,COc1ccc(CCN(C)CCCN2CCC(NC(=O)c3cccc4c(=O)c5ccccc5[nH]c34)CC2)cc1OC,5.76
17,CCCCN(C(=O)c1ccccc1C)c1nnc(-c2ccccc2C)s1,2.56
18,Cc1cc(N[C@@H](CC(C)C)C(=O)NCCc2ccccc2)nc(NCC2CCCCC2)n1,16.3
19,CC[C@H](C)CNCc1ccc(OCc2cccc(COc3ccc(CNC[C@@H](C)CC)cc3I)c2)c(I)c1,15.3
20,Cc1ccc(CCC(C)NCC(O)c2cccc(Cl)c2)cc1 (configuration not stated),2.96
21,COc1cccc(-c2csc(C(=O)NCC3CCN(Cc4ccc(C(C)C)cc4)C3)c2)c1 (configuration not stated),8
22,O=C(/C=C/c1ccc(Cl)c(Cl)c1)N1CCN(C(=O)Nc2ccc(C(F)(F)F)cc2)CC1,22.1
23,CN1CCN(c2nc(NCCc3ccc(O)cc3)nc(NCc3ccccc3-c3ccc(C(F)(F)F)cc3)n2)CC1,11.8
